# Laboratory results reported in PubChem BioAssay.
# Where “and” joins values, the source holds several entries; their conditions need not be identical. Equal entries are not always repeated. Results filed as inconclusive are left out. Calls of active or inactive are those of the source.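 The calls were made as follows, unless noted: active = normalized viability below 100% at a tested concentration; inactive = the rest.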
# Legend:
# [1] = system: Aerobactin synthetase IucA (Klebsiella pneumoniae); assay: IucA aerobactin synthetase inhibitors, biochemical, Tocris library, absorbance (AID 1345561; call rule not given here;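 also: 100% = enzyme without compound and 0% = no enzyme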); conditions: purified IucA enzyme assay, absorbance (OD) read-out; stronger effect = lower value;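 tested at 8 µM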
# [2] = growth inhibition of DIPG glioma cells, dose response, cell-based, SU-DIPG-XVII, MIPE5.0, CellTiter-Glo, qHTS (AID 1347060; cut-off not given, nearly all actives have AC50 up to about 26 µM;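 as to AC50: cells exposed to compound for 48 hours before viability readout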); conditions: SU-DIPG-XVII viability, CellTiter-Glo ATP luminescence
# [3] = growth inhibition of DIPG glioma cells, dose response, cell-based, JHH-DIPG-1, MIPE4.0, CellTiter-Glo, qHTS (AID 1347062; cut-off not given, nearly all actives have AC50 up to about 27 µM;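 as to AC50: cells exposed to compound for two days before readout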); conditions: JHH-DIPG-1 viability, CellTiter-Glo ATP luminescence
# [4] = growth inhibition of DIPG glioma cells, dose response, cell-based, SU-DIPG-XIII, MIPE5.0, CellTiter-Glo, qHTS (AID 1347064; cut-off not given, nearly all actives have AC50 up to about 23 µM;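 as to AC50: cells exposed to compound for 48 hours before the viability read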); conditions: SU-DIPG-XIII viability, CellTiter-Glo ATP luminescence
# [5] = viability loss in pontine glioma line – cell-based, SU-DIPG-XXV, MIPE5.0, CellTiter-Glo, qHTS, dose response (AID 1347065; cut-off not given, nearly all actives have AC50 up to about 26 µM;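 also: cells exposed to compound for 48 hours before ATP readout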); conditions: CellTiter-Glo ATP luminescence
# [6] = SU-DIPG-VI glioma cell viability, MIPE4.0 library, CellTiter-Glo luminescence, qHTS (AID 1347066; cut-off not given, nearly all actives have AC50 up to about 30 µM;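 also: cells exposed to compound for 48 hours before readout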); conditions: CellTiter-Glo ATP luminescence
# [7] = JHH-DIPG-1 glioma cell viability, MIPE5.0 library, CellTiter-Glo luminescence, qHTS (AID 1347067; cut-off not given, nearly all actives have AC50 up to about 26 µM;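 also: cells exposed to compound for 48 hours before readout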); conditions: JHH-DIPG-1 glioma viability, CellTiter-Glo ATP luminescence
# [8] = SU-DIPG-XXV glioma cell viability, MIPE5.0 library, qHTS (AID 1347068; cut-off not given, nearly all actives have IC50 up to about 30 µM;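 as to IC50: cells exposed to compound for 48 hours before viability readout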)
# [9] = sensitizers of A549 cells to miR-34 induction, primary screen, imaging, A549 dox-inducible miR-34, nuclei and caspase counts (AID 1347080;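 active = compounds whose cell count with miR-34 switched on is under 0.7 times the count with it off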); conditions: A549 miR-34 inducible, Hoechst nuclei count, 48 h
# [10] = modifiers of HSF1 nuclear foci, imaging, Selleck Cancer Library (AID 1347162; in the data active = plate-normalised HSF1 focus index below about 0.46); conditions: human cells, at 10 µM; SSMD: measured here: HSF1 foci SSMD mean; cell count: measured here: cell number; plate-normalised HSF1 focus index: stronger effect = lower value
# [11] = viability rescue of complex I mutant cybrids, primary screen, cell-based, galactose medium, ATP luminescence (AID 1645843;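 active = z-score of at least 1.8 in each of two replicates, scored against plate mean and spread of sample wells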;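 also: positive z means more ATP and so rescue of galactose-driven cybrid death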); conditions: complex I mutant cybrid cells, 72 h, stronger effect = higher value
# [12] = survival rescue of mitochondrial mutant cells in low glucose, primary screen, MELAS cybrids, Rieske KO mouse fibroblasts, CellTiter-Glo (AID 1508586;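 active = mean z-score across replicates of 1.96 or higher in either the MELAS or the Rieske mutant cell line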;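 also: z relative to plate mean and SD of compound and empty wells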)
# [13] = liver-stage malaria parasite growth inhibition, primary screen, cell-based, HepG2, luciferase luminescence, HepG2 viability (AID 624349; in the data active = parasite load remaining mostly below about 12%, no sharp cut-off; inactive = mostly above about 10%;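 also: 100% = mean of DMSO negative control wells on the same plate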); conditions: P. berghei liver stage in HepG2, luciferase luminescence, concentration not given here; parasite load remaining: stronger effect = lower value; viability: measured here: HepG2 viability without parasites
# [14] = growth inhibition of DIPG glioma cells, dose response, cell-based, SU-DIPG-XIII, MIPE4.0, CellTiter-Glo, qHTS (AID 1347061; cut-off not given, nearly all actives have AC50 up to about 37 µM;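 also: cells exposed to compound for 48 hours before readout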); conditions: SU-DIPG-XIII viability, CellTiter-Glo ATP luminescence
# [15] = ovarian cancer cell viability with rucaparib, profiling panel, oncology-focused library, rucaparib conditional (AID 1508598); conditions: patient-derived ovarian cancer cells, CellTiter-Glo viability, 144 h, stronger effect = lower value
# [16] = ICB984 medulloblastoma cell growth inhibition, synergistic combos for chromothripsis tumors, cisplatin or BGB combos (AID 1671451; call rule not given here;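 also: cells exposed for 96 hours before readout; 0% = vehicle DMSO and 100% = killing by high DMSO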); conditions: ICB984 medulloblastoma cells, drug combinations, stronger effect = higher value
# [17] = growth inhibition of DIPG glioma cells, dose response, cell-based, SU-DIPG-IV, MIPE4.0, CellTiter-Glo, qHTS (AID 1347063; cut-off not given, nearly all actives have AC50 up to about 30 µM;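 also: compound exposure lasted 48 hours before the viability readout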); conditions: SU-DIPG-IV viability, CellTiter-Glo ATP luminescence
# [18] = stronger effect = lower value, cell number ratio, induced over uninduced
# [19] = measured here: relative caspase fold change +Dox/-Dox
# [20] = measured here: total cells with miR-34 induction, stronger effect = lower value
# [21] = measured here: total cells without miR-34 induction
# [22] = MELAS cybrid survival, CellTiter-Glo 48 h, stronger effect = higher value
# [23] = Rieske KO mouse fibroblast survival, CellTiter-Glo 72 h
# [24] = measured here: 5 uM single agent, at 5 µM
smiles,measurement,setting,value
CCOc1ccc(Nc2nc(-c3c(C)nc4ccccn34)cs2)cc1,remaining activity,[1],103% (inactive)
same,AC50,[2],66.1 nM (active)
same,AC50,[3],16600 nM (active)
same,AC50,[4],59 nM (active)
same,AC50,[5],37.2 nM (active)
same,outcome,[6],inactive
same,AC50,[7],52.5 nM (active)
same,IC50,[8],372 nM (active)
same,fold change,[9]; [18],1.03 (inactive)
same,fold change,[9]; [19],1.27
same,cell count,[9]; [20],2200
same,cell count,[9]; [21],2140
same,SSMD,[10],4.16
same,cell count,[10],6300
same,plate-normalised HSF1 focus index,[10],1.25 (inactive)
same,z-score,[11],-0.68 (inactive)
COc1cc2nccc(Oc3ccc(NC(=O)Nc4ccc(F)cc4F)c(F)c3)c2cc1OC,remaining activity,[1],115% (inactive)
same,AC50,[2],5250 nM (active)
same,outcome,[3],inactive
same,AC50,[5],3320 nM (active)
same,outcome,[6],inactive
same,AC50,[7],4170 nM (active)
same,fold change,[9]; [18],0.97 (inactive) and 0.906 (inactive)
same,fold change,[9]; [19],1.3 and 1.55
same,cell count,[9]; [20],1960 and 2970
same,cell count,[9]; [21],2020 and 3280
same,z-score,[12]; [22],-0.553 (inactive)
same,z-score,[12]; [23],0.363
same,z-score,[11],-0.37 (inactive)
O=c1cc(-c2cccc3c2Sc2ccccc2S3)oc(N2CCOCC2)c1,parasite load remaining,[13],39.8% (inactive)
same,viability,[13],161%
same,remaining activity,[1],94.8% (inactive)
same,outcome,[2],inactive
same,outcome,[14],inactive
same,outcome,[3],inactive
same,outcome,[6],inactive
same,outcome,[7],inactive
same,fold change,[9]; [18],0.936 (inactive) and 1.01 (inactive)
same,fold change,[9]; [19],1.11 and 2.27
same,cell count,[9]; [20],5990 and 5760
same,cell count,[9]; [21],6400 and 5730
same,SSMD,[10],2.97
same,cell count,[10],6680
same,plate-normalised HSF1 focus index,[10],1.15 (inactive)
same,z-score,[12]; [22],-0.376 (inactive)
same,z-score,[12]; [23],1.02
same,viability,"[15]; at 0.000305 µM, OCI-C5x cells, with rucaparib 10 µM, 100% = cells with rucaparib alone",113% (inactive)
same,viability,"[15]; at 0.000305 µM, OCI-C5x cells, without rucaparib",119% (inactive)
same,viability,"[15]; at 0.000305 µM, OCI-P5x cells, with rucaparib 20 µM, 100% = cells with rucaparib alone",105% (inactive)
same,viability,"[15]; at 0.000305 µM, OCI-P5x cells, without rucaparib",109% (inactive)
same,viability,"[15]; at 0.00122 µM, OCI-C5x cells, with rucaparib 10 µM, 100% = cells with rucaparib alone",122% (inactive)
same,viability,"[15]; at 0.00122 µM, OCI-C5x cells, without rucaparib",121% (inactive)
same,viability,"[15]; at 0.00122 µM, OCI-P5x cells, with rucaparib 20 µM, 100% = cells with rucaparib alone",104% (inactive)
same,viability,"[15]; at 0.00122 µM, OCI-P5x cells, without rucaparib",106% (inactive)
same,viability,"[15]; at 0.00488 µM, OCI-C5x cells, with rucaparib 10 µM, 100% = cells with rucaparib alone",118% (inactive)
same,viability,"[15]; at 0.00488 µM, OCI-C5x cells, without rucaparib",119% (inactive)
same,viability,"[15]; at 0.00488 µM, OCI-P5x cells, with rucaparib 20 µM, 100% = cells with rucaparib alone",100% (inactive)
same,viability,"[15]; at 0.00488 µM, OCI-P5x cells, without rucaparib",103% (inactive)
same,viability,"[15]; at 0.0195 µM, OCI-C5x cells, with rucaparib 10 µM, 100% = cells with rucaparib alone",117% (inactive)
same,viability,"[15]; at 0.0195 µM, OCI-C5x cells, without rucaparib",132% (inactive)
same,viability,"[15]; at 0.0195 µM, OCI-P5x cells, with rucaparib 20 µM, 100% = cells with rucaparib alone",98% (active)
same,viability,"[15]; at 0.0195 µM, OCI-P5x cells, without rucaparib",64.5% (active)
same,viability,"[15]; at 0.0781 µM, OCI-C5x cells, with rucaparib 10 µM, 100% = cells with rucaparib alone",116% (inactive)
same,viability,"[15]; at 0.0781 µM, OCI-C5x cells, without rucaparib",119% (inactive)
same,viability,"[15]; at 0.0781 µM, OCI-P5x cells, with rucaparib 20 µM, 100% = cells with rucaparib alone",106% (inactive)
same,viability,"[15]; at 0.0781 µM, OCI-P5x cells, without rucaparib",103% (inactive)
same,viability,"[15]; at 0.313 µM, OCI-C5x cells, with rucaparib 10 µM, 100% = cells with rucaparib alone",108% (inactive)
same,viability,"[15]; at 0.313 µM, OCI-C5x cells, without rucaparib",126% (inactive)
same,viability,"[15]; at 0.313 µM, OCI-P5x cells, with rucaparib 20 µM, 100% = cells with rucaparib alone",91.8% (active)
same,viability,"[15]; at 0.313 µM, OCI-P5x cells, without rucaparib",105% (inactive)
same,viability,"[15]; at 1.25 µM, OCI-C5x cells, with rucaparib 10 µM, 100% = cells with rucaparib alone",111% (inactive)
same,viability,"[15]; at 1.25 µM, OCI-C5x cells, without rucaparib",127% (inactive)
same,viability,"[15]; at 1.25 µM, OCI-P5x cells, with rucaparib 20 µM, 100% = cells with rucaparib alone",108% (inactive)
same,viability,"[15]; at 1.25 µM, OCI-P5x cells, without rucaparib",107% (inactive)
same,viability,"[15]; at 5 µM, OCI-C5x cells, with rucaparib 10 µM, 100% = cells with rucaparib alone",88.8% (active)
same,viability,"[15]; at 5 µM, OCI-C5x cells, without rucaparib",131% (inactive)
same,viability,"[15]; at 5 µM, OCI-P5x cells, with rucaparib 20 µM, 100% = cells with rucaparib alone",66.3% (active)
same,viability,"[15]; at 5 µM, OCI-P5x cells, without rucaparib",27.9% (active)
same,z-score,[11],-0.18 (inactive)
same,inhibition,"[16]; BGB IC20 combo, at 0.005 µM",-0.749%
same,inhibition,"[16]; BGB IC40 combo, at 0.005 µM",-24.9%
same,inhibition,"[16]; BGB IC40 combo, at 0.05 µM",11.6%
same,inhibition,[16]; at 0.5 µM,-26.5% (inactive)
same,inhibition,"[16]; cisplatin combo, at 0.05 µM",9.17%
same,inhibition,"[16]; cisplatin combo, at 0.5 µM",-36.8%
same,inhibition,"[16]; cisplatin combo, at 5 µM",-31.3%
same,inhibition,[16]; [24],-22.7%
Cc1[nH]c(/C=C2\C(=O)Nc3ccccc32)c(C)c1CCC(=O)O,remaining activity,[1],95.9% (inactive)
same,AC50,[2],16600 nM (active)
same,AC50,[3],16600 nM (active)
same,fold change,[9]; [18],0.887 (inactive)
same,fold change,[9]; [19],1.48
same,cell count,[9]; [20],5970
same,cell count,[9]; [21],6730
same,z-score,[11],0.51 (inactive)
O=C(O)C1CCCN(CCC=C(c2ccccc2)c2ccccc2)C1 (stereo not drawn),remaining activity,[1],104% (inactive)
same,outcome,[2],inactive
same,outcome,[14],inactive
same,outcome,[3],inactive
same,outcome,[17],inactive
same,outcome,[4],inactive
same,outcome,[6],inactive
same,outcome,[7],inactive
same,outcome,[8],inactive
same,fold change,[9]; [18],0.98 (inactive) and 0.952 (inactive)
same,fold change,[9]; [19],1.12 and 1.07
same,cell count,[9]; [20],9290 and 8980
same,cell count,[9]; [21],9480 and 9430
same,z-score,[11],0.12 (inactive) and 0.13 (inactive)
CCC(C)N(C)C(=O)c1cc2ccccc2c(-c2ccccc2Cl)n1 (stereo not drawn),remaining activity,[1],91.6% (inactive)
same,outcome,[2],inactive
same,outcome,[3],inactive
same,outcome,[4],inactive
same,outcome,[5],inactive
same,outcome,[7],inactive
same,fold change,[9]; [18],0.969 (inactive) and 0.89 (inactive)
same,fold change,[9]; [19],1.99 and 1.15
same,cell count,[9]; [20],8810 and 6770
same,cell count,[9]; [21],9100 and 7610
same,z-score,[11],0.245 (inactive) and 0.79 (inactive)
CCc1c2c(nc3ccc(O)cc13)-c1cc3c(c(=O)n1C2)COC(=O)[C@]3(O)CC,remaining activity,[1],107% (inactive)
same,AC50,[2],8.33 nM (active)
same,AC50,[17],29.6 nM (active)
same,fold change,[9]; [18],0.769 (inactive) and 0.994 (inactive)
same,fold change,[9]; [19],3.45 and 2.11
same,cell count,[9]; [20],1510 and 2070
same,cell count,[9]; [21],1960 and 2080
same,z-score,[12]; [22],0.182 (inactive)
same,z-score,[12]; [23],-0.363
same,z-score,[11],-0.66 (inactive)
same,inhibition,"[16]; BGB IC20 combo, at 0.005 µM",45.8%
same,inhibition,"[16]; BGB IC40 combo, at 0.005 µM",68.8%
same,inhibition,"[16]; BGB IC40 combo, at 0.05 µM",95.3%
same,inhibition,[16]; at 0.5 µM,-17.9% (inactive)
same,inhibition,"[16]; cisplatin combo, at 0.05 µM",95.2%
same,inhibition,"[16]; cisplatin combo, at 0.5 µM",-11.4%
same,inhibition,"[16]; cisplatin combo, at 5 µM",-28.7%
same,inhibition,[16]; [24],-16.8%
